The assay has as its system Wnt5a (protein binding on small-molecule microarray). As to the kind of experiment: small molecules binding Wnt5a protein – biophysical, small-molecule microarray, 635/667 nm fluorescence, primary screen (AID 1142).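 Note: fluorescence read at 667 nm with signal to noise per printed feature.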 Particulars: 635 nm fluorescence, higher = more signal.
`Cc1ccccc1C(O)C1C=CC2C(=O)N(c3ccccc3)C(=O)C2N1Nc1ccccc1F` (stereo unspecified) came in with a composite z-score of 0.0624.

The compound `COC(=O)[C@@]1(CCS(=O)(=O)c2ccccc2)N=C(c2ccc(OCCCO)cc2)O[C@H]1c1ccccc1N=[N+]=[N-]` came in with a composite z-score of 0.0174.

In the case of `C=C(CCCC)C(=O)CC[C@H](OC(=O)c1cccnc1)c1ccc(CO)o1`, the composite z-score turned out to be 0.239.

`COCCOC(=O)N1C(=O)[C@@]2(c3cc(C#CC4(O)CCCCCC4)ccc31)[C@H](c1ccc(OCCO)cc1)N1[C@H](c3ccccc3)[C@H](c3ccccc3)OC(=O)[C@H]1[C@@H]2C(N)=O` came in with a composite z-score of 0.437.

In turn, `CN(C)C(=O)[C@]1(Cc2ccccc2)N=C(c2ccc(OCCCO)cc2)O[C@@H]1c1ccccc1` displayed a composite z-score of 0.0831.

`COc1ccc(C#Cc2ccc3c(c2)[C@]2(C(=O)N3)[C@H](C(=O)Nc3nc4ccccc4s3)[C@H]3C(=O)O[C@H](c4ccccc4)[C@H](c4ccccc4)N3[C@@H]2c2ccc(OCCO)cc2)cc1` yielded a composite z-score of 0.505.

With `CCOC(=O)C[C@H]1[C@H](OC(=O)c2ccc(C(=O)c3ccccc3)cc2)[C@@H](NC(=O)c2ccc3ccccc3c2)c2cc(OCCCO)ccc2N1C(=O)c1ccc2ccccc2n1`, the composite z-score is 0.289.

`CN(C)CCCCNC(=O)[C@H]1C[C@H]2C(=O)N[C@@H](Cc3ccccc3)C(=O)N2[C@H]1c1cccc(OCCO)c1`: the composite z-score is -0.113.

`C=C(CC1([C@@H](NP(=O)(c2ccccc2)c2ccccc2)[C@H]2C[C@@H]2CCN(C(=O)OCC)S(=O)(=O)c2ccc(C)cc2)CC1)c1ccccc1` gave a composite z-score of 0.302.

`C=C(CCCC)/C(=C/C[C@H](OC(C)=O)c1cccc(OCCO)c1)c1cc(C(=O)OC)ccc1OC` came in with a composite z-score of -0.229.

With `C=CCNC(=O)[C@H]1[C@@H]2C(=O)O[C@@H](c3ccccc3)[C@@H](c3ccccc3)N2[C@@H](c2ccccc2OCCO)[C@]12C(=O)N(C(=O)OCCOC)c1ccccc12`, the composite z-score was 0.307.

As for `O=C1OCCC/C=C\[C@H]2OC34C=CCN(Cc5ccccc5)C(=O)[C@H]3N(CCCCCO)C(=O)[C@@H]4C12` (stereo partly specified), the composite z-score is -0.238.

Regarding `CC(C)(C)OC(=O)CC[C@]1(C(=O)N2CCOCC2)N=C(c2ccc(OCCCO)cc2)O[C@H]1c1ccccc1CN=[N+]=[N-]`, the composite z-score amounted to 1.07.

Turning to `CCCC=C(CCC)[C@@H](NC(=O)c1ccco1)c1ccc(C(=O)OC)cc1`, the composite z-score amounted to 0.22.

For `COC(=O)c1c(CC[C@@H](CO)NC(=O)N[C@@H](Cc2ccccc2)Cn2cc(-c3cncn3C)nn2)oc(C(C)=O)c1C(=O)OC`, the composite z-score was -0.245.

As to `COC(=O)[C@@]1(Cc2ccc(OC)cc2)[C@H]2c3cc(C(=O)N(C)C)n(Cc4ccsc4Br)c3C[C@H]2CN1C(=O)c1ccccc1`, the composite z-score was found to be 0.286.

`C=CCC(OC(C)=O)[C@@H]1[C@@H](N(Cc2ccc(-c3ccccc3)cc2)C(=O)c2ccc(-c3ccccc3)cc2)c2cc(OCCCO)ccc2N1C(=O)c1ccc2ccccc2n1` (stereo partly specified) gave a composite z-score of -0.0949.

`O=C1c2ccccc2[C@](Cc2ccccc2I)(C(=O)O)[C@H](c2ccc(CO)cc2)N1Cc1ccccc1` came in with a composite z-score of 0.303.

As to `COCC(=C=CC[C@@H](O)c1cccc(OCCO)c1)C[C@@H](O)COCc1ccccc1`, the composite z-score was determined as 0.515.

In turn, `C[N+](C)(C)CCCCCCNC(=O)[C@@H]1C[C@@H]2C(=O)N[C@@H](Cc3ccccc3)C(=O)N2[C@@H]1c1ccc(O)cc1` displayed a composite z-score of 0.42.

In turn, `COCCOC(=O)N1C(=O)[C@@]2(c3ccccc31)[C@H](c1ccc(OCCO)cc1)N1[C@H](c3ccccc3)[C@H](c3ccccc3)OC(=O)[C@H]1[C@@H]2C(=O)N1CCN(c2ncccn2)CC1` registered a composite z-score of 0.453.

Turning to `COCCOC(=O)N1C(=O)[C@@]2(c3cc(C#CCCO)ccc31)[C@H](c1ccccc1OCCO)N1[C@H](c3ccccc3)[C@H](c3ccccc3)OC(=O)[C@H]1[C@@H]2C(=O)N1CCc2cc(OC)c(OC)cc2C1`, the composite z-score came to 0.318.

`C=CCC(OC(C)=O)[C@@H]1[C@@H](N(Cc2cc3ccccc3o2)C(=O)Cc2ccc(OC)cc2)c2cc(OCCCO)ccc2N1C(=O)Cc1ccc(OC)cc1` (stereo partly specified) had a composite z-score of -0.0737.

`CC(C)C[C@H]1NC(=O)[C@@]23C(=O)N[C@@H](Cc4ccccc4)C2[C@H](C)[C@@]2(C)O[C@H]2C3/C=C/C/C=C\CNC(=O)[C@@H]2CCCN2C1=O` (stereo partly specified): the composite z-score is 0.275.

The compound `COCCOC(=O)N1C(=O)[C@@]2(c3cc(C#CCC(C(=O)OC)C(=O)OC)ccc31)[C@H](c1ccc(OCCO)cc1)N1[C@H](c3ccccc3)[C@H](c3ccccc3)OC(=O)[C@H]1[C@@H]2C(=O)N1CCCCCCC1` registered a composite z-score of 0.803.

Turning to `COCC(=C=CC[C@@H](O)c1ccc(OCCO)cc1)C[C@@H](O)COCc1ccccc1`, the composite z-score was determined as 1.05.

Values taken from PubChem BioAssay.
